Source: PubChem
An excerpt weighted towards active compounds, which were near 0.54% of everything screened.
PDI inh = PDI (human) enzyme inhibition; P07237; PDI insulin aggregation turbidity, A650, 90 min; 350,000 tested, 0.052% active; inhibition, % at 10 µM;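 active = mean inhibition across replicates of 30% or more, whatever share of single replicates reach that level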
PvdQ acylase = blocks Pseudomonas aeruginosa PvdQ acylase activity; purified PvdQ acylase, fluorescence plate reader; 340,000 tested, 0.063% active; inhibition, % at 10 µM; in the data active = inhibition above about 30%, passing the limit was not always enough;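 note: 0% = vehicle neutral wells and 100% = reference inhibitor wells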
Efflux pump mplx = antifungal efflux pump inhibition, Nile Red retention. S. cerevisiae Candida pump triplex. inhibition, % at 10 µM. 330,000 tested, 0.44% active. AID 485275;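 active = plate passing quality check with inhibition over a set limit, or well fluorescence over plate mean plus 4 SD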;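 note: Nile Red retained in pooled yeast measured as flow cytometry median fluorescence; 0% = buffer negative control and 100% = Enniatin B positive control; higher means more Nile Red kept so more efflux inhibition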
ERp5 block = ERp5 (human) disulfide isomerase inhibition; inhibition, % at 9.99 µM; 350,000 tested, 0.05% active; AID 651711; Q15084; ERp5 insulin aggregation, absorbance 650 nm, 90 min;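 active = mean replicate inhibition above about 25%, with every replicate also reaching it, limit read from the data, passing the limit was not always enough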
Target sequence (Q15084 whole entry, looked up): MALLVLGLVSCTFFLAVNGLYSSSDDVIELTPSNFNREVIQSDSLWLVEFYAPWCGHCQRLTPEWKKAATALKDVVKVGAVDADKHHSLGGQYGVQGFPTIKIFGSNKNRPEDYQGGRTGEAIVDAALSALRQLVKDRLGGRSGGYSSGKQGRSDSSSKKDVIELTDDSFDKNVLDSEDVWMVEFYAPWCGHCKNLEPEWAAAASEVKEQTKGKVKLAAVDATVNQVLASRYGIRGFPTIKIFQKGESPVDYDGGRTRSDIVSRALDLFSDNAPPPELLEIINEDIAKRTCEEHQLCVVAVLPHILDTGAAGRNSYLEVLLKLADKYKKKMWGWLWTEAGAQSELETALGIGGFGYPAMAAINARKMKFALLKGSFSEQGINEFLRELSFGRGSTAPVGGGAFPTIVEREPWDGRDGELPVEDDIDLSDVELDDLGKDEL
Rtt109 HAT inh = blocks Candida albicans Rtt109/Vps75 acetyltransferase activity | Q5AAJ8 | purified Rtt109/Vps75, ThioGlo CoA-SH fluorescence, 4 h | inhibition, % at 34.9 µM | 330,000 tested, 0.16% active;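 active = inhibition of at least 50% in every replicate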
Yeast cmpd fluor = counter-screen for efflux pump inhibitors: compound fluorescence | shares compounds with Efflux pump mplx | S. cerevisiae AD/pABC3, flow cytometry | fluorescence ratio to DMSO, % at 10 µM | 1,700 tested, 4% active;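 active = fluorescence ratio to DMSO above its plate's cutoff, the plate mean ratio plus 5 SD, cut at about 210% in these data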;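 note: unstained yeast with no Nile Red so the signal is compound autofluorescence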
Mdr1 pump inh = blocks the Candida albicans Mdr1 efflux pump in yeast | shares compounds with Efflux pump mplx | S. cerevisiae AD/CaMDR1, Nile Red efflux, flow cytometry | inhibition, % at 10 µM | 1,700 tested, 1% active; in the data active = inhibition above about 26%;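 note: 0% = DMSO vehicle and 100% = reference inhibitor; higher means more Nile Red retained so more efflux inhibition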
Cdr2 pump inh = blocks the Candida albicans Cdr2 efflux pump in yeast. S. cerevisiae AD/CaCDR2, Nile Red retention, flow cytometry. 1,700 tested, 4% active. shares compounds with Efflux pump mplx. Nile Red retention ratio vs DMSO, % at 10 µM; in the data active = Nile Red retention ratio vs DMSO above about 190%;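 note: higher ratio means more blocking of Cdr2 efflux of the dye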
Cdr1 pump inh = inhibitors of Candida albicans Cdr1 efflux pump. shares compounds with Efflux pump mplx. S. cerevisiae AD/CaCDR1, Nile Red efflux, flow cytometry. inhibition, % at 10 µM. 1,700 tested, 1% active. AID 588522;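 active = inhibition above the screen-wide mean plus twice its standard deviation, cut at about 32% in these data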
* hit, by the source's call; . = not tested or not shown.

SMILES	PDI inh	PvdQ acylase	Efflux pump mplx	ERp5 block	Rtt109 HAT inh	Yeast cmpd fluor	Mdr1 pump inh	Cdr2 pump inh	Cdr1 pump inh
C[C@H]1CCCCO[C@H](CN(C)S(=O)(=O)c2ccc(Cl)cc2)[C@@H](C)CN([C@@H](C)CO)C(=O)c2cc(NC(=O)c3ccccc3)ccc2O1	.	.	.	5	.	.	.	.	.
CC(C)C#Cc1cnc2c(c1)C(=O)N([C@@H](C)CO)C[C@@H](C)[C@H](CN(C)Cc1ccccn1)O2	.	.	.	-1	.	.	.	.	.
COc1ccc(C2N=C(Nc3ccc(C)cc3)Nc3nc(C)cc(=O)n32)cc1 (stereo not given)	-3	8	0.4*	.	3	99	0	97	0
COc1ccccc1C#Cc1ccc([C@H]2[C@H](CO)N3CCCCN(C(=O)C4CC4)C[C@@H]23)cc1	.	.	.	3	.	.	.	.	.
COc1cc(CNC(C)(C)CO)cc(Br)c1OCc1ccc(Cl)cc1Cl	4	-4	-19	6	29	.	.	.	.
CC(C)Sc1cc(N2CCCC2)nc(-c2ccccc2Cl)n1	-10	-7	0	.	-3	161	0	105	0
COc1cccc(S(=O)(=O)N[C@H]2CC[C@H](CCNC(=O)Cc3ccncc3)O[C@@H]2CO)c1	.	.	.	10	.	.	.	.	.
COc1ccc(-c2cnc3c(c2)C(=O)N([C@H](C)CO)C[C@@H](C)[C@H](CN(C)C)O3)cc1	.	.	.	-5	.	.	.	.	.
COCC(=O)N(C)C[C@H]1Oc2ncc(C#C[C@@H](C)O)cc2C(=O)N([C@@H](C)CO)C[C@H]1C	.	.	.	2	.	.	.	.	.
O=C(C[C@H]1C[C@H]2c3cc(NC(=O)CC4CC4)ccc3O[C@H]2[C@@H](CO)O1)NCc1ccc2c(c1)OCO2	.	.	.	2	.	.	.	.	.
CO[C@@H]1CN(C)C(=O)c2ccc(NC(=O)Nc3cccc(F)c3)cc2OC[C@@H](C)N(C(C)=O)C[C@H]1C	.	.	.	-1	.	.	.	.	.
COCC#Cc1ccc2c(c1)O[C@@H](CN(C)S(=O)(=O)c1ccc(C)cc1)[C@H](C)CN([C@H](C)CO)S2(=O)=O	.	.	.	1	.	.	.	.	.
COc1cc(/C=C2\N=C(c3ccccc3)OC2=O)ccc1OCc1c(C)no[n+]1[O-]	0	2	10*	.	26	106	0	136	0
C[C@H](CO)N1C[C@H](C)[C@H](CN(C)Cc2ccc(C(=O)O)cc2)Oc2ccc(NS(=O)(=O)c3cccs3)cc2CC1=O	.	.	.	-1	.	.	.	.	.
O=C(CCCc1ccccc1)Nc1cccc([N+](=O)[O-])c1	-4	1	0.8*	-1	13	100	0	123	0
O=C(CN1CCN(S(=O)(=O)c2ccccc2F)CC1)Nc1ccccc1C(=O)c1ccccc1	-2	-8	0.5*	4	.	111	0	98	0
O=C(COC(=O)c1ccc(S(=O)(=O)Nc2ccccc2)cc1)NCCN1C(=O)CSC1=O	9	-13	0	.	3	.	.	.	.
C[C@@H]1CN([C@H](C)CO)C(=O)c2cc(C3=CCCC3)cnc2O[C@@H]1CN(C)Cc1ccccn1	.	.	.	-1	.	.	.	.	.
CNS(=O)(=O)c1ccc(C(=O)NCC(=O)NCC2COc3ccccc3O2)cc1 (stereo not given)	-6	-7	0.6*	-7	-8	105	0	95	0
O=C(NN1C(=O)C2C3c4ccccc4C(c4ccccc43)C2C1=O)c1ccc(Cl)cc1 (stereo not given)	9	16	8.9*	4	8	103	0	98	0
O=C(NC(=S)Nc1ccc2nc[nH]c2c1)c1ccccc1	7	-8	0	-5	5	105	0	101	0
COc1ccc2c3c(n(C)c2c1)[C@H](CO)N(C(C)=O)CC31CCN(C(=O)C2CC2)CC1	.	.	.	-8	.	.	.	.	.
CN(Cc1ccccc1)C(=O)COC(=O)CNS(=O)(=O)c1ccc2ccccc2c1	-2	7	75*	-1	4	97	0	101	0
CN(C)c1ccc(C(C#N)c2ccc(Cl)cc2)nn1 (stereo not given)	2	5	0	6	-4	.	.	.	.
Cc1ccc(CNC(=O)C(=O)NCC2OCCN2S(=O)(=O)c2ccc(Br)cc2)cc1 (stereo not given)	0	0	1	0	-4	109	0	112	0
SMILES	PDI inh	PvdQ acylase	Efflux pump mplx	ERp5 block	Rtt109 HAT inh	Yeast cmpd fluor	Mdr1 pump inh	Cdr2 pump inh	Cdr1 pump inh
O=C(CN1CCOCC1)N[C@H]1CC[C@@H](CCn2cc(C3CCCC3)nn2)O[C@H]1CO	.	.	.	0	.	.	.	.	.
CCN1[C@@H]2Cn3c(ccc(C4=CCCCC4)c3=O)[C@H]1[C@@H](C(=O)NC1Cc3ccccc3C1)[C@@H]2CO	.	.	.	-3	.	.	.	.	.
Cc1ccsc1-c1nc(C(N)=O)c2[nH]c(=O)n(-c3ccc(Cl)cc3)c2n1	-6	-4	0	-2	-5	84	0	104	0
O=C(c1ccc(F)cc1)N1CCCCN2[C@H](CO)[C@H](c3ccc(C#CC4(O)CCCC4)cc3)[C@@H]2C1	.	.	.	0	.	.	.	.	.
CCCCCCCCCC(=O)N/N=C(\C)c1cccnc1	-4	-7	1.6*	.	-1	88	0	104	0
O=C1/C(=C/c2ccc(F)cc2)SC(=S)N1Nc1ncc(C(F)(F)F)cc1Cl	2	6	0	.	13	100	0	108	0
Nc1ccc(C23CC4CC(CC(CO)(C4)C2)C3)cc1	-5	-14	0	.	3	.	.	.	.
CCS(=O)(=O)Nc1ccc2c(c1)C(=O)N(C)C[C@@H](OC)[C@@H](C)CN(C(=O)C1CC1)[C@H](C)CO2	.	.	.	-2	.	.	.	.	.
Cc1noc(C)c1S(=O)(=O)Nc1ccc2c(c1)C(=O)N([C@@H](C)CO)C[C@@H](C)[C@@H](CN(C)CC1CCCCC1)OCCCC[C@H](C)O2	.	.	.	-4	.	.	.	.	.
CCOC(=O)c1c(C)n(C)c2cc(Br)c(OC)cc12	3	-15	0	1	-16	.	.	.	.
